# Test results from PubChem BioAssay (Tox21).
# Where “and” joins values, the source holds several entries; their conditions need not be identical. Identical values can stand only once. Inconclusive results are not listed. Entries that show only a call come without a potency. Where a structure was tested more than once in an assay, its records may differ in their call. Calls of active or inactive are those of the source. Unless noted, the call rests on the fitted dose curve; in most records, active means well fitted curve in the direction sought with a large enough effect in the repeat runs; inconclusive means weak or mixed curves; inactive means no such curve, though single readings can be large; an effect the other way counts as inactive or inconclusive.
# How the values were obtained:
# [1] = qHTS assay to identify aromatase inhibitors - cell viability counter screen (AID 743084);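 further: cells stimulated with testosterone during compound exposure; nearly all actives have a fitted effect of over 55% in size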; further: potency means the concentration at half of the fitted maximal effect
# [2] = biological target: Aryl hydrocarbon receptor (Homo sapiens) (UniProt P35869); assay: qHTS assay to identify small molecule that activate the aryl hydrocarbon receptor (AhR) signaling pathway (AID 743085); further: nearly all actives have a fitted effect of over 15% in size; further: potency means the concentration at half of the fitted maximal effect;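 on activation: HG2L7.5c1 human HepG2 liver cells with stably integrated DRE-driven firefly reporter; series mostly up to about 70 µM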
# Summary of the method: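 Reporter assay in engineered HepG2 line HG2L7.5c1, whose plasmid carries twenty dioxin responsive elements upstream of firefly luciferase. Treatment lasted 24 h at 37C; ONE-Glo luminescence gauged induction.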
# [3] = qHTS assay to identify small molecule that activate the aryl hydrocarbon receptor (AhR) signaling pathway - cell viability counter screen (AID 743086); further: nearly all actives have a fitted effect of over 45% in size; further: potency means the concentration at half of the fitted maximal effect
# Summary of the method: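 HepG2-AhR-luc (HG2L7.5c1) cells, 4000/well, treated 24 h at 37 C with compound; viability measured as CellTiter-Fluor fluorescence after 30 min in the same wells as the luciferase read.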
# [4] = biological target: Peroxisome proliferator-activated receptor gamma (Homo sapiens) (UniProt P37231); assay: qHTS assay to identify small molecule agonists of the peroxisome proliferator-activated receptor gamma (PPARg) signaling pathway (AID 743094; active means well fitted activation curve with a large enough effect in the signal ratio in the repeat runs, not every such curve was filed as active; the % refers to the signal ratio)
# Summary of the method: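 Fluorescence-based beta-lactamase readout in HEK293H PPARg UAS-bla cells after 17 h compound exposure (37C) and 1 h B/G FRET substrate incubation at room temperature.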
# [5] = biological target: Peroxisome proliferator-activated receptor gamma (Homo sapiens) (UniProt P37231); assay: qHTS assay to identify small molecule antagonists of the peroxisome proliferator-activated receptor gamma (PPARg) signaling pathway (AID 743191; calls by dose curve; further: nearly all actives have a fitted effect of over 30% in size; further: potency means the concentration at half of the fitted maximal effect)
# Summary of the method: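 GeneBLAzer PPARg UAS-bla HEK293H cells, 5 h post-plating, exposed to compounds 17 h at 37C. LiveBLAzer B/G FRET substrate added for 1 h at room temperature; beta-lactamase reporter read by fluorescence intensity.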
# [6] = qHTS assay to identify small molecule antagonists of the peroxisome proliferator-activated receptor gamma (PPARg) signaling pathway - cell viability counter screen (AID 743194); conditions: Potency: co-treated with 50 nM rosiglitazone unless noted; further: nearly all actives have a fitted effect of over 55% in size
# Summary of the method: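 Cytotoxicity counter screen in PPARg-bla HEK293H cells, same wells as reporter assay. Compounds plus 50 nM rosiglitazone (final) for 17 h at 37 C, then viability read by CellTiter-Glo luminescence.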
# [7] = qHTS assay for small molecule agonists of the antioxidant response element (ARE) signaling pathway (AID 743202; active means well fitted activation curve with a large enough effect in the signal ratio in the repeat runs, not every such curve was filed as active; the % refers to the signal ratio; further: potency means the concentration at half of the fitted maximal effect)
# Summary of the method: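 HepG2 ARE-bla cells; 16 h treatment at 37 C; FRET-based beta-lactamase fluorescence read after 2 h substrate incubation at room temperature.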
# [8] = qHTS assay for small molecule agonists of the antioxidant response element (ARE) signaling pathway - cell viability counter screen (AID 743203; calls by dose curve; further: nearly all actives have a fitted effect of over 55% in size; further: potency means the concentration at half of the fitted maximal effect)
# Summary of the method: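 Parallel cytotoxicity read-out for the ARE-bla screen: HepG2 reporter cells, 16 hrs with compounds, then CellTiter-Glo luminescence.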
# [9] = qHTS assay for small molecule activators of the heat shock response signaling pathway - cell viability counter screen (AID 743209); further: nearly all actives have a fitted effect of over 50% in size
# Summary of the method: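 To flag cytotoxic compounds, HSE-bla HeLa cells plated at 1500 cells/well were dosed for 5 h at 37 C, followed by the reporter FRET read and then CellTiter-Glo, with luminescence recorded 30 min after reagent addition.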
# [10] = qHTS assay for small molecule activators of the heat shock response signaling pathway (AID 743210; active means well fitted activation curve with a large enough effect in the signal ratio in the repeat runs, with a control signal flat, not every such curve was filed as active; the % refers to the signal ratio;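 further: HeLa cells with beta-lactamase reporter driven by heat shock elements; series mostly up to about 63 µM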)
# Summary of the method: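 Following overnight attachment, HSE-bla HeLa cells received test compounds for 5 h at 37 C; beta-lactamase activity was then detected via FRET substrate fluorescence.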
# Chain of Aryl hydrocarbon receptor (Homo sapiens) (P35869 whole entry, looked up): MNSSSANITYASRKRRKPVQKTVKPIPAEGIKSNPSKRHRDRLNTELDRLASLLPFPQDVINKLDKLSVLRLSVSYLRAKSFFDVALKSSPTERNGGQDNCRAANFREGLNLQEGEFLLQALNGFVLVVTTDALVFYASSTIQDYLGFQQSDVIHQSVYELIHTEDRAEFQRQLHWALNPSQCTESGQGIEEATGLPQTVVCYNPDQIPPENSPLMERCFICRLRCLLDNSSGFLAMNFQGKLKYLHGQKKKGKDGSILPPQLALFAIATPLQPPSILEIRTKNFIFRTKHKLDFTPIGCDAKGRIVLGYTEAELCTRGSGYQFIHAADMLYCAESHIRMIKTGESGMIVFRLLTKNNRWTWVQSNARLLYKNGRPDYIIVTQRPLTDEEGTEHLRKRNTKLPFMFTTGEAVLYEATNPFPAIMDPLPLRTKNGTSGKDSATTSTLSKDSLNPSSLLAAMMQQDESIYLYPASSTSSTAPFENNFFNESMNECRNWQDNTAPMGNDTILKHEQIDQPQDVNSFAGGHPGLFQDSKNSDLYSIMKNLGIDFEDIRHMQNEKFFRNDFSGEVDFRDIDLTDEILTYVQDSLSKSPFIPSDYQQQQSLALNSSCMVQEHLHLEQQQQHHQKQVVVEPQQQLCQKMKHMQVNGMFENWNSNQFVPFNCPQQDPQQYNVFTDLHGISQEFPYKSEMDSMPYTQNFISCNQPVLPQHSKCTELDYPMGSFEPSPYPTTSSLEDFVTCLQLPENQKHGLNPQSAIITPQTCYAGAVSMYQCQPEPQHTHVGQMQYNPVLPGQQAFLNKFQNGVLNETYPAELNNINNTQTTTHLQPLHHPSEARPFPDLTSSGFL
# Chain of Peroxisome proliferator-activated receptor gamma (Homo sapiens) (P37231 whole entry, looked up): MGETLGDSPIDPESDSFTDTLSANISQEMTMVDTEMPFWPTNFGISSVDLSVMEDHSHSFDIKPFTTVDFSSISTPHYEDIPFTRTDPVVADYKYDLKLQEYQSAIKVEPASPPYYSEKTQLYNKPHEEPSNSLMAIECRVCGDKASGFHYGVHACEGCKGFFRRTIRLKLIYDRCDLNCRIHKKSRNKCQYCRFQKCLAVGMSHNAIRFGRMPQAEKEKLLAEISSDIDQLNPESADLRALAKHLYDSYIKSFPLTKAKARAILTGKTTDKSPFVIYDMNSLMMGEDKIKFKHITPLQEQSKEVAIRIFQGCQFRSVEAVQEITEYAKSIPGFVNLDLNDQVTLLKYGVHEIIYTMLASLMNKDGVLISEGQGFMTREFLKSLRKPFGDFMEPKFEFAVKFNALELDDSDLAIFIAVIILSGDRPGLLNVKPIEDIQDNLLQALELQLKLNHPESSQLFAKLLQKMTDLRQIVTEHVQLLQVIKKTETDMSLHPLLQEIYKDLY
SMILES,Potency [1],Potency [2],Potency [3],Potency [4],Potency [5],Potency [6],Potency [7],Potency [8],Potency [9],Potency [10],activation [10]
N#Cc1cccnc1,inactive,inactive,inactive,inactive,inactive,inactive,inactive,inactive,inactive,inactive,–
CNC(=O)Oc1cccc2c1OC(C)(C)C2,inactive,inactive,inactive,inactive,inactive,inactive,inactive,inactive,inactive,inactive,–
O=NN1CCOCC1,inactive,inactive,inactive,inactive,inactive,inactive,inactive,inactive,inactive,inactive,–
COP(=O)(NC(C)=O)SC (stereo not drawn),inactive,inactive,inactive,inactive,inactive,inactive,inactive,inactive,inactive,inactive,–
CCOP(=S)(OCC)SCSC(C)(C)C,inactive,inactive,inactive,inactive,inactive,inactive,inactive,inactive,inactive,inactive,–
C[N+](C)(C)C,inactive,inactive,inactive,inactive,inactive,inactive,inactive,inactive,inactive,–,–
ClC(Cl)=C(Cl)C(Cl)=C(Cl)Cl,inactive,inactive,inactive,inactive,inactive,inactive,inactive,inactive,inactive,inactive,–
O=C1CCCO1,inactive,inactive,inactive,inactive,inactive,inactive,inactive,inactive,inactive,inactive,–
CC1CC(=O)O1 (stereo not drawn),inactive,inactive,inactive,inactive,inactive,inactive,inactive,inactive,inactive,inactive,–
ClCc1ccccn1,inactive,inactive,inactive,inactive,inactive,inactive,inactive,inactive,inactive,inactive,–
CC(C)CON=O,inactive,inactive,inactive,inactive,inactive,inactive,inactive,inactive,inactive,inactive,–
ClC(Cl)(Cl)Br,inactive,inactive,inactive,inactive,inactive,inactive,inactive,inactive,inactive,–,-1.07% [at 13.2 µM] (inactive)
CCCCCCCCCc1ccc(O)cc1,55 µM (active),inactive,inactive,inactive,–,–,–,–,–,–,–
CCOS(=O)(=O)OCC,inactive,inactive,inactive,inactive,inactive,inactive,inactive,inactive,inactive,–,–
OCCOCCO,inactive,inactive,inactive,inactive,inactive,inactive,inactive,inactive,inactive,–,–
Brc1ccc(Br)cc1,inactive,inactive,inactive,inactive,inactive,inactive,inactive,inactive,inactive,–,–
CCNc1nc(Cl)nc(NC(C)(C)C#N)n1,inactive,inactive,inactive,inactive,inactive,inactive,inactive,inactive,inactive,–,–
NC(=O)CN1CCCC1=O,inactive,inactive,inactive,inactive,inactive,inactive,inactive,inactive,inactive,inactive,–
O=C(O)CF,inactive,inactive,inactive,inactive,inactive,inactive,inactive,inactive,inactive,–,–
CC1=C(C(=O)Nc2ccccc2)SCCO1,inactive,27.8 µM (active) and 24.3 µM (active),inactive,inactive,inactive,inactive,inactive,inactive,inactive,inactive,–
CN(C)c1nc(=O)n(C2CCCCC2)c(=O)n1C,inactive,inactive,inactive,inactive,inactive,inactive,inactive,inactive,inactive,inactive,–
Clc1ccccc1-c1nnc(-c2ccccc2Cl)nn1,inactive,inactive,inactive,inactive,inactive,inactive,inactive,inactive,inactive,inactive,–
CC1(C)Cc2cccc(O)c2O1,inactive,inactive,inactive,inactive,inactive,inactive,inactive,inactive,inactive,inactive,–
O=S(=O)(O)C(F)(F)C(F)(F)C(F)(F)C(F)(F)C(F)(F)C(F)(F)C(F)(F)C(F)(F)F,inactive,inactive,inactive,inactive,inactive,inactive,inactive,27.3 µM (active),inactive,–,–
O=NN(c1ccccc1)c1ccccc1,inactive,inactive,inactive,inactive,inactive,inactive,inactive,inactive,inactive,inactive,–

SMILES,Potency [1],Potency [2],Potency [3],Potency [4],Potency [5],Potency [6],Potency [7],Potency [8],Potency [9],Potency [10],activation [10]
CN(C)P(=O)(N(C)C)N(C)C,inactive,inactive,inactive,inactive,inactive,inactive,inactive,inactive,inactive,inactive,–
Nc1ccc([N+](=O)[O-])cc1N,30.6 µM (active),61.1 µM (active),27.3 µM (active) and 30.6 µM (active),inactive,inactive,inactive,0.968 µM (active),inactive,inactive,–,–
CC(C)=CC1C(C(=O)OCN2C(=O)C3=C(CCCC3)C2=O)C1(C)C (stereo not drawn),inactive,inactive,inactive,inactive,11.9 µM (active),inactive,inactive,inactive,inactive,–,–
CNC(=O)CSP(=S)(OC)OC,inactive,inactive,inactive,inactive,inactive,inactive,inactive,inactive,inactive,inactive,–
CCOP(=O)(OCC)OCC,inactive,inactive,inactive,inactive,inactive,inactive,inactive,inactive,inactive,inactive,–
CC(C)Nc1nc(Cl)nc(NC(C)C)n1,inactive,inactive,inactive,inactive,inactive,inactive,inactive,inactive,inactive,inactive,–
CCCCOCC1CO1 (stereo not drawn),inactive,inactive,inactive,inactive,inactive,inactive,inactive,inactive,inactive,inactive,–
C=CC(Cl)CCl (stereo not drawn),inactive,inactive,inactive,inactive,inactive,inactive,inactive,inactive,inactive,inactive,–
CNC(=S)S,inactive,inactive,inactive,inactive,inactive,inactive,inactive,inactive,inactive,–,–
Clc1ccc(C(Cl)(Cl)Cl)cc1,inactive,inactive,inactive,inactive,inactive,inactive,inactive,inactive,inactive,inactive,–
C[N+](C)(C)CC(=O)O,inactive,inactive,inactive,inactive,inactive,inactive,inactive,inactive,inactive,–,–
Nc1ncn[nH]1,inactive,inactive,inactive,inactive,inactive,inactive,inactive,inactive,inactive,inactive,–
N#CCCCCC#N,inactive,inactive,inactive,inactive,inactive,inactive,inactive,inactive,inactive,inactive,–
O=C1Nc2ccc(Cl)cc2C(c2ccccc2)=NC1O (stereo not drawn),inactive,inactive,inactive,inactive,44 µM (active),inactive,inactive,inactive,inactive,inactive,–
N#Cc1nn(-c2c(Cl)cc(C(F)(F)F)cc2Cl)c(N)c1S(=O)C(F)(F)F (stereo not drawn),inactive,inactive,inactive and 30.8 µM (active),inactive,inactive,inactive,–,–,inactive,–,–
c1ccc(C2CO2)cc1 (stereo not drawn),inactive,inactive,inactive,inactive,inactive,inactive,inactive,inactive,inactive,inactive,–
CCCCC(C#N)(Cn1cncn1)c1ccc(Cl)cc1 (stereo not drawn),inactive,inactive,inactive,inactive,inactive,inactive,inactive,inactive,inactive,inactive,–
CCC1(c2ccc(N)cc2)CCC(=O)NC1=O (stereo not drawn),inactive,inactive,inactive,inactive,inactive,inactive,–,inactive,inactive,inactive,–
CCCCSP(=O)(SCCCC)SCCCC,inactive,inactive,inactive,inactive,–,inactive,inactive,inactive,inactive,inactive,–
CC(C)(C#N)N=NC(C)(C)C#N,inactive,inactive,inactive,inactive,inactive,inactive,inactive,inactive,inactive,inactive,–
Oc1ccc(Cl)cc1Cl,inactive,inactive,inactive,inactive,inactive,inactive,inactive,inactive,inactive,inactive,–
O=P(OCCCl)(OCCCl)OCCCl,inactive,inactive,inactive,inactive,inactive,inactive,inactive,inactive,inactive,inactive,–
CCNCC,inactive,inactive,inactive,inactive,inactive,inactive,inactive,inactive,inactive,inactive,–
NN=C(N)N,inactive,30.6 µM (active),inactive,inactive,inactive,inactive,inactive,inactive,inactive,inactive,–
CCOP(=S)(OCC)OP(=S)(OCC)OCC,inactive,inactive,inactive,inactive,inactive,inactive,inactive,inactive,inactive,inactive,–
